For 40 compounds, growth results are on record in PubChem BioAssay (NCI).

Compounds without any hit were thinned out: in the full panel of roughly 83,000, 20% have a hit.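 Single-dose data. Exposure time 48 hours. Values below 10 considered active.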 A number with no mark means an inactive call. Calls of active or inactive are those of the source.

The test deals with HL-60(TB) leukemia. The experiment in a line: NCI-60 one-dose screen, 48 h (100 = growth as untreated, 0 = no growth, -100 = all killed). Conditions: 10 µM unless noted.
Take `C#CC(C(C)C)N(CCO)CCCC` (stereo not given): the growth is 108%. On to `CC1(C)[C@H](O)CC[C@]2(C)[C@@H]1CC[C@@]13C[C@@H](CC[C@H]12)[C@@](O)(CO)C3`, for which the growth was 106%. The result for `CSc1ncc2ncn(C3OC(CO)C(O)C3O)c2n1` (stereo not given) reads 114%; that for `COC(=O)OC1C(O[C@H]2C[C@H]3[C@@H]4CC=C5C[C@@H](O)CC[C@]5(C)[C@H]4CC[C@]3(C)[C@H]2[C@H](C)C(=O)CCC(C)C)OCC(O)C1OC1OCC(O)C(O)C1OC(=O)c1ccc(OC)cc1` (stereo not given in full), -22.3% (active); that for `Nc1ccc(NC(=O)c2ccccc2)c2c1C(=O)c1ccccc1C2=O`, 135%. The result for `COc1ccc(C2=NN(C=O)C(c3ccc(Oc4nc5c(c(=O)n(C)c(=O)n5C)n4C)c(OC)c3)C2)cc1` (stereo not given) reads 90.3%; that for `COC(=O)[C@]12CC[C@@H](C)[C@H](C)[C@@H]1C1=CC[C@@H]3[C@@]4(C)C(c5ncon5)=C[C@@](C)(CO)C4=CC[C@@]3(C)[C@]1(C)CC2`, -33.9% (active); that for `COc1cc(-c2nc3cc(Cl)c(Cl)cc3[nH]2)ccc1OCC(=O)N=Nc1c(O)[nH]c2ccccc12`, -51.5% (active). As for `C#CC#CC#CC#CC#CC#CC#CC#CCC1OCC(COC(=O)O[C@@H](C(=O)O[C@H]2C[C@@]3(O)[C@@H](OC(=O)c4ccccc4)[C@@H]4[C@]5(OC(C)=O)CO[C@@H]5C[C@H](O)[C@@]4(C)C(=O)[C@H](OC(C)=O)C(=C2C)C3(C)C)[C@@H](NC(=O)c2ccccc2)c2ccccc2)O1` (stereo not given in full), the growth was 5.04% (active).

Regarding `Clc1ccc(Nc2ccnc(NCCCNc3ccnc4cc(Cl)ccc34)n2)cc1`, the growth was -72.3% (active). The result for `Cc1cc(O)c(=O)cc2c1C[C@H]1CC(C)(C)/C=C/C[C@]3(C)Oc4cc(=O)c(O)cc(C)c4C[C@H]3C[C@H](O)[C@@]1(C)O2` reads -19.8% (active).

`COc1ccc(-c2nc3ccc(-c4nc5ccc(N6CCN(c7ccncc7)CC6)cc5[nH]4)cc3[nH]2)cc1OC`: the growth is 35.3%. The result for `C#CCOc1cccc(Nc2ncnc3cc(NC(=O)C=C)ccc23)c1` reads -16.4% (active). The same measure for `COc1ccc(C2=NN(C(=O)COc3ccc(Cl)cc3)C(O)(c3cc(F)c(Cl)cc3Cl)C2)cc1OC` (stereo not given): -42.2% (active); for `Cc1nc(N)sc1C(=O)NCCO`: 167%; for `CCOC(=O)n1cc(-c2nonc2-c2cn(C)c3ccc(OC)cc23)c2cc(F)ccc21`: 99.7%. For the compound `Clc1nc(N2CCC[N+]3(CC2)CC[N+]2(CCCNCC2)CC3)nc(N2CCC[N+]3(CC2)CC[N+]2(CCCNCC2)CC3)n1` (stereo not given), the growth is 97%. The same measure for `COC(=O)[C@]12CC[C@@H](C)[C@H](C)[C@@H]1C1=CC[C@@H]3[C@@]4(C)C(C=O)=C[C@@](C)(COS(C)(=O)=O)C4[C@H](O)C[C@@]3(C)[C@]1(C)CC2` (stereo not given in full): -34.4% (active).

Turning to `Cn1c(-c2ccccc2)c(/C=C/C2=[N+](C)c3ccccc3C2(C)C)c2ccccc21`, the growth is -52.5% (active). As for `N#C/C(=N\Nc1ccc(Cl)cc1)C(=O)Nc1cc(-c2ccccc2)nn1-c1ccccc1`, the growth is 27.5%. The result for `Clc1cc(Cl)c(Cl)c(-c2nc(-c3cccnc3)cs2)c1` reads -3.35% (active); that for `COc1cc(C2CC(=O)Nc3c2c(C)nn3-c2nc3ccccc3[nH]2)c(OC)c2c1OCO2` (stereo not given), 26.2%.

For the compound `O=C1Nc2ccccc2/C1=C/c1cccn1C(=O)c1ccc(Cl)s1`, the growth was 57.3%. The same measure for `CC(=O)CC(=O)SC1=NCCS1`: 107%; for `CCCCCCCCCCCCc1ccc(C(=O)/C=C/C(=O)O)cc1`: 26.6%. The result for `COC(=O)[C@]12CC[C@@H](C)[C@H](C)[C@@H]1C1=CC[C@@H]3[C@@]4(C)C[C@@H](O)[C@H](O)[C@@](C)(CO)C4=CC[C@@]3(C)[C@]1(C)CC2` reads -28% (active); that for `C=CC(=O)Nc1cc(Nc2nccc(-c3cn(C)c4ccccc34)n2)c(OC)cc1N(C)CCN(C)C`, -65.8% (active). The same measure for `CN1CCN(c2ccc(NC3=CC(=O)c4ncncc4C3=O)cc2)CC1`: -32.1% (active); for `CCS(=O)(=O)N[C@@H]1O[C@H](COC(C)=O)C(OC(C)=O)[C@H](OC(C)=O)C1OC(C)=O` (stereo not given in full): 117%. In the case of `Cc1ccc(C(=O)NN2C(=O)CSC2c2ccc(Cl)cc2)cn1` (stereo not given), the growth was 139%. As for `N#C/C(=C\c1ccc(Cl)cc1Cl)C(=O)Nc1ncc(Cc2ccc(Cl)c(Cl)c2)s1`, the growth is 98.8%.

Consider `CCCCCCN1C(=O)/C(=c2\sc3n(c2=O)C2C(NN=3)N(CC)C(=O)N2CC)c2ccccc21` (stereo not given), for which the growth is 42.2%. `Oc1ccccc1-c1nnco1`: the growth is 96%. The result for `CCOC(=O)Nc1nccs1` reads 100%; that for `CCc1c(C)c2cc3c(c(C)c2oc1=O)OCC(=O)N3`, 75.9%. The result for `O=C(O)c1ccc2c(c1Cl)C(=O)c1ccccc1C2=O` reads 56.6%. As to `C[C@@H]1COC(Nc2ccc3ncnc(Nc4ccc(OCc5nccs5)c(Cl)c4)c3c2)=N1`, the growth is 31.3%. The result for `O=[N+]([O-])c1ccccc1CN1CCCCC1` reads 101%; that for `CCOC(=O)CCC(=O)P(=O)(O)O`, 9.71% (active); that for `O=C(/C=C/c1ccc(Br)cc1)c1ccc(-n2cc(CN3CCN(c4cc5c(cc4F)c(=O)c(C(=O)O)cn5C4CC4)CC3)nn2)cc1`, 94.3%.
